Source: PubChem BioAssay (several laboratories)
Vc quorum ag: quorum light induction in luxS cqsA deficient V. cholerae. V. cholerae BH1578 lux reporter, luminescence, 6 h. activation, % at 18.7 µM. 350,000 tested, 0.16% active. AID 588436; in the data active = activation mostly above about 9.7%, no sharp cut-off
CCHF vOTU inh-1: CCHFV vOTU protease inhibition. Pep-AMC fluorescence. inhibition, % at 11.5 µM. 370,000 tested, 0.55% active; also: 0% = vehicle wells with enzyme and 100% = no enzyme wells
VHR inh abs: blocks human VHR1 dual specificity phosphatase | recombinant VHR phosphatase, pNPP absorbance | inhibition, % at 13.3 µM | 290,000 tested, 0.52% active | AID 1654; in the data active = inhibition above about 50%
Target sequence (P51452 whole entry, looked up): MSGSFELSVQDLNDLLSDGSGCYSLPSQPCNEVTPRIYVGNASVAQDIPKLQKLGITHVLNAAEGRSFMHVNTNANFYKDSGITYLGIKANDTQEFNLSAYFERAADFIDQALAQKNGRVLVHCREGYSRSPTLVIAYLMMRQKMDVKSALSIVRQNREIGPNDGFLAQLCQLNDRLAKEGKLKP
Y pestis TopoI: Y. pestis Topo-I inhibition via cleavage products | activity, % at 10 µM | Y. pestis Topo-I cleavage product accumulation, plate reader | 360,000 tested, 0.064% active | AID 504884; in the data active = activity above about 50%, passing the limit was not always enough
MazF activator: MazEF (E. coli) toxin RNase activation. FAM/BHQ RNA-DNA oligo cleavage fluorescence, 5 h. activation, % at 20 µM. 350,000 tested, 0.32% active. AID 504720; in the data active = activation above about 50%
Target sequence (P0AE70 whole entry, looked up): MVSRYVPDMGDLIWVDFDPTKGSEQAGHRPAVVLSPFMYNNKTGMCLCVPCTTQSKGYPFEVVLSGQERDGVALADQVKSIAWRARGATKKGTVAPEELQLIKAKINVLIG
PrPC surface inh: inhibitors of human cell surface prion protein PrPC | 370,000 tested, 0.43% active | inhibition, % at 13.8 µM | TR-FRET read-out | AID 720596; in the data active = inhibition above about 24%; also: 0% = median of the test wells and 100% = reference compound wells
CCHF vOTU inh-2: CCHFV vOTU protease inhibition, confirmation; shares compounds with CCHF vOTU inh-1; 1,900 tested, 17% active; AID 686976; inhibition, % at 11.5 µM; Recombinant CCHFV vOTU, Pep-AMC fluorescence
Starred values were filed as active, the others as inactive; i = inactive; x = no result shown. Rows were chosen to be rich in hits. Some 1.8% of all compounds tested hit in one or more screens of this group. Rule as the data show it, unless noted: active = inhibition above about 30%; inactive = the rest.

SMILES	Vc quorum ag	CCHF vOTU inh-1	VHR inh abs	Y pestis TopoI	MazF activator	PrPC surface inh	CCHF vOTU inh-2
CC(C)C[C@@H](CN1CCC[C@@H]1CN1C(=S)NC[C@@H]1Cc1ccc(O)cc1)N1C[C@H](Cc2ccc(O)cc2)N(CCc2ccccc2)C1=S	x	29.7*	x	x	x	-12.3	-22.4
CCNC(=O)NC(=O)CSc1ccccc1F	-0.2	-9.9	-1.5	-7.1	-3.0	-3.0	x
CCc1nnc(NS(=O)(=O)c2ccc(NC(=O)c3ccc(S(=O)(=O)N(CC)CC)cc3)cc2)s1	-0.3	5.5	12.5	6.5	-7.5	1.8	x
Cc1[nH]n(-c2ccccc2)c(=O)c1C(c1cccc([N+](=O)[O-])c1)c1c(C)[nH]n(-c2ccccc2)c1=O	0.6	40.6*	4.5	3.1	1.5	-8.2	-13.0
S=C(Nc1ccc2nc(-c3ccccn3)c(-c3ccccn3)nc2c1)N1CCOCC1	-5.6	36.3*	16.5	-2.4	9.7	-17.3	-58.5
COc1ccc(NS(=O)(=O)c2ccc(C(=O)N3CCC(C)CC3)cc2)cc1	0.0	12.5	x	-10.6	-9.8	14.0	x
CCCCN(C=O)c1c(CC)nc2c(OCC(=O)C(C)(C)C)cccn12	-0.8	32.1*	x	-9.1	x	-2.7	-18.6
Brc1ccc(Oc2ccc(Br)cc2Br)c(Br)c1	-0.1	1.3	x	4.2	-10.2	-0.6	x
CC(C)C(NC(=O)c1ccc(F)cc1)C(=O)OCC(=O)N1CC(=O)Nc2ccccc21 (centres undefined)	-0.4	-21.5	-2.9	-2.1	-0.9	1.4	x
Nn1c(SCC(=O)Nc2nccs2)nnc1-c1cc(-c2ccccc2)n[nH]1	x	9.8	x	x	x	1.7	x
CCOC(=O)[C@]12CCCCC/C=C\1N(CCc1ccc(Cl)cc1)C(=O)[C@H]2CC(=O)N1CCC(c2ccccc2)CC1	x	11.0	x	x	x	-7.6	x
CC1(C)Nc2cccc3cccc(c23)N1	i	33.4*	x	-3.2	-7.6	-4.6	-104.0
Cc1ccc(/C=[N+](\[O-])c2ccc(N(C)C)cc2)c2nsnc12	-0.4	55.8*	15.2	-8.5	20.3	-8.8	-12.0
O=C(C1CCCN1S(=O)(=O)c1ccc(F)cc1)N1CCc2ccccc2C1 (centres undefined)	x	-2.0	x	x	x	-5.4	x
O=C(O)Cn1cc(/C=C2\C(=O)NC(=O)N(c3ccc(F)cc3)C2=O)c2ccccc21	x	x	17.6	x	x	x	x
CC1(c2nnnn2Cc2ccccc2)CCCC(=O)N1Cc1cccs1 (centres undefined)	x	-8.8	x	x	x	7.6	x
CCCCOCC1CN(CCCC)S(=O)(=O)c2c(F)cccc2O1 (centres undefined)	x	15.0	x	x	x	1.7	x
CCCN(CC(=O)Nc1ccccc1C)C(=O)C1CCN(S(=O)(=O)c2ccc3c(c2)OCCO3)CC1	-0.7	35.1*	x	25.3	7.0	-5.9	-12.6
CCCCCCCCN1C(=O)[C@@H](CC(=O)NCCCOCCCC)C[C@@]2(C(=O)OC)C1=C[C@H](COCc1ccccc1)O[C@@H]2C	x	30.4*	x	x	x	1.7	8.1
CCCCCCCCN1C(=O)[C@@H](CC(=O)N2CCOCC2)C[C@@]2(C(=O)OC)C1=C[C@H](COCc1ccccc1)O[C@@H]2C	x	9.7	x	x	x	-3.5	x
O=C1NC(=S)S/C1=C\c1cc(Cl)cc(Cl)c1O	-1.8	30.5*	x	4.3	-73.4	2.7	23.4
CCc1nnc(N/N=C/c2ccc(O)c(OC)c2)n1N	-0.6	77.3*	0.1	-6.7	-2.5	0.8	-1.9
O=c1[nH]c2c(s1)C(c1ccco1)C1C3CCC(C3)C1S2 (centres undefined)	i	32.5*	31.8	13.0	-7.5	3.1	-10.4
C/C(=N\OCC(=O)N/N=C/c1ccccc1)c1cccs1	-10.0	9.0	30.5	9.2	3.1	4.5	x
CC(C)CS(=O)(=O)C1=NN2C(=N)/C(=C\c3ccc(OC(=O)c4ccco4)cc3)C(=O)N=C2S1	i	37.1*	1.3	9.5	-7.6	-3.5	5.0
SMILES	Vc quorum ag	CCHF vOTU inh-1	VHR inh abs	Y pestis TopoI	MazF activator	PrPC surface inh	CCHF vOTU inh-2
COc1cc2c(cc1OC)CN(CC(=O)Nc1ccc(C)cc1)CC2	-0.2	30.3*	-6.0	11.7	-3.4	2.0	-21.5
CC1(c2nnnn2C2CCCCC2)CCCC(=O)N1CCc1ccc(O)cc1 (centres undefined)	x	-8.6	x	x	x	-6.6	x
O=C(COc1ccc(NC(=O)c2ccccc2)cc1)c1ccccc1	i	31.2*	-2.5	0.5	9.9	5.7	-13.0
O=C(N/N=C\c1c[nH]c2ccccc12)c1ccc(O)cc1	-0.3	31.9*	19.7	-10.0	8.4	-6.3	-5.0
NC(=O)c1cc2ccccc2oc1=NCc1ccccc1	-0.4	13.4	39.4	27.2	4.4	-9.0	x
Cc1ccc(NC(=O)CCNC(=O)c2ccco2)cc1	-0.4	-12.3	-0.2	1.9	1.3	6.9	x
O=C(O)CN1C(=O)/C(=C\c2cc(Br)ccc2OCc2ccc([N+](=O)[O-])cc2)SC1=S	1.4	32.3*	11.3	1.8	-18.7	-13.6	19.4
Cc1cc(C(=O)Nc2ccccc2Cl)n(-c2ccccc2)n1	-0.7	-6.5	-1.2	3.5	2.9	-0.9	x
CCN1C(=O)[C@H]2[C@@H](c3ccc(OC)cc3)N[C@]3(CCCN(Cc4cccn4C)C3=O)[C@H]2C1=O	-0.4	30.5*	x	18.5	5.9	3.2	-1.8
CCCC[C@@H]1CC2=C(C(=O)OC(C)(C)O2)[C@@H](c2ccc(Cl)cc2)O1	x	7.9	x	x	x	4.9	x
CC(c1ccccc1)n1c(SCC(=O)N2CC(=O)Nc3ccccc32)nc2ccccc2c1=O (centres undefined)	-0.3	10.6	32.7	21.5	-1.7	22.3	x
O=C(O)C(Nc1nc(C(F)(F)F)nc2ccccc12)c1ccccc1 (centres undefined)	-0.3	3.2	-13.1	-2.8	15.9	4.3	x
O=C(Nc1ccc(-c2nc3ccccc3[nH]2)cc1)c1ccc2c(c1)OCO2	i	36.1*	20.0	11.5	-29.1	7.3	-39.2
Cc1ccc(-n2c(SC/C=C/c3ccccc3)nnc2-c2cccs2)cc1	x	6.2	x	x	x	6.0	x
O=C(NCC(c1ccco1)N1CCc2ccccc21)c1cccc([N+](=O)[O-])c1 (centres undefined)	-1.2	9.2	x	-5.5	-2.4	-7.1	x
O=C(NCc1ccc(F)cc1)c1ccc(S(=O)(=O)Nc2cccc(C(F)(F)F)c2)cc1	-0.4	30.0*	5.7	-4.6	-0.6	16.8	-11.5
N#Cc1cc([N+](=O)[O-])ccc1NC(=O)CSc1n[nH]c(=O)n1C1CC1	i	31.5*	x	-5.2	4.0	-35.7	-15.3
S=C(Nc1ccc2nsnc2c1)N1CCCCCC1	i	36.0*	12.9	15.4	-24.7	-10.7	96.8*
COc1ccc2ccccc2c1C1CC(=O)N2CN(C)CSC2=C1C#N (centres undefined)	i	78.5*	18.9	-1.6	-1.0	5.9	56.1*
COc1cc(/C=N/Nc2ccc(S(N)(=O)=O)cc2)cc(OC)c1OC	-0.2	30.4*	10.6	-18.2	3.7	-0.1	-2.6
CCOc1ccccc1NC(=O)Nn1cnnc1	i	4.1	14.0	8.2	9.5	9.8	x
Fc1ccccc1-c1nc(-c2ccc(Br)o2)no1	i	-5.5	x	-5.1	-16.4	-4.0	x
CCOc1ccc(N=Cc2ccc([N+](=O)[O-])cc2)c(O)c1	i	35.2*	x	-22.5	3.3	-3.5	-2.7
